# Test results taken from the supplement of paper PMC6555819.
# System: PPARg:RXRa 90nM:30nM, anti-RXR (NR concentration 90 nM, RXRa partner concentration 30 nM)
# Experiment: PBM binding z-score (relative to random genomic background probes); higher = stronger binding; sequences stand for … in GC…GCGATTGACAGCGTAGAATGAAGG
# Summary of the method: (§1)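 Binding buffer was PBS pH 7.4 with 2% milk, 0.02% Triton X-100, 1 mM DTT, 0.2 mg/mL BSA and 0.4 mg/ml salmon testes DNA. In it, ligand-free nuclear receptor dimers were incubated 1 h on custom Agilent 4×180K protein-binding microarrays carrying double-stranded probes. Antibodies against each partner (one per run) detected binding, and z-scores were calculated against random background probes after regression normalization of scanned fluorescence.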
row,Sequence,PBM binding z-score
1,CCTTACGGGACACTGACAGGTTATAGCATTTGGA,-0.284
2,AGAACGAGGGCAATGAGTTGAGAGCACGGGTGGC,0.763
3,CCTGCTAGGTCAATGGTCGGCTAAAGCAGCTCGC,3.38
4,CCGACTGGGGCTAAGGTTACCATACTCAGTACGA,5.78
5,CTTCCAAGGTCAATGCTAGGTCAGTGAAAGCATT,3.45
6,CATACTGGGCCAAAGGTCATTGATTCCAATGCTC,11.1
7,AGAACGAGGGCACGCTGAGTTGCTAGCAGAGTAG,0.707
8,CCTCGGAGGACCACAGGAGGTCAGAGCTGCCAGA,-0.575
9,AGTCAAAGTTCAGGACGAGGTTACGTAAAGCACG,4.2
10,TCTAGTTGGTCACGGACGTCACACACGACGGGTA,1.95
11,TAGCCTAGGTCATTGCGCCAGTATAGTACGCATC,1.63
12,TCTTTTAGATCAAGCAGGTTAAGAAAGCCTGAGT,2.56
13,CATACAGGGTCAGCTAGGCCACAGTAGGGACGGC,2.01
14,GCTAGTTGGTCAGTAAAAGGTCACACGCCGGTCG,4.53
15,ACAGACAAGTGAGTGAAGGTAACTCAGCTGGACG,-0.0069
16,CCTACTGGGCCATTCAGAGGTCTTTGATCATATG,-0.188
17,CCGACTGGGGTAGAAAGGTTACCATACCATCCGG,3.32
18,CCGACTGGGGCATAAGGTTAGCATAAGCCAGCCC,1.83
19,CGTCAAAGTTCCACTAAGGTAACGTAAAGCACGC,0.281
20,CCGACTGGGGCAGATAGGTTACCATACCATCCGG,-0.0542

row,Sequence,PBM binding z-score
1,CATACAGGGTCAGCTAGGCGAGAGTAGGGACGGC,1.75
2,GGAACGAGGGCAAGTTGATCGCAGAGTTTGATGG,0.517
3,ACAGACAGGTGATGAAGCTAACTCAGGCTATCAT,-0.11
4,GCATATAGGTAATACAAGGTAAAAGTCCGATTGT,0.325
5,TCTGGGAGGACACGAAAGGTCAGAGCTCGACATC,2.34
6,CCGACTGGGGCAAAGTTACCATAACGCACAGCCA,4.86
7,AGAATGAGGTTAAGATGAGGGAAACAGAATACAT,1.78
8,ATATGTAGATTATCGGGTCATTCAGTTTGCGCAT,1.31
9,TCATATTGGTAAAGGTGAAAGTCGAACGATATGA,3.9
10,TCTCGGAGCACACGAAGGTCAGAGCTTTCCAGAG,0.995
11,CAAACTAGGTCAAGAGATCAAAGTCCGCTTCCCG,6.68
12,ATCGAAAGGTCGAGGGTGAGTATACCCACCCGAA,3.04
13,CAGCCTAGGTCAGGGCCAGTATTGGAGGAACGTT,0.402
14,ATCGAAAGGTCGAAGGTGAGTGTACCCACCCGAA,3.8
15,CGAACTAGGTTAAGGACAGTGAATCTCCGCACGC,2.08
16,TCATATAGGTAATACAGGTGAAAGCCGGCATCTA,3.35
17,CCTGCTAGGTCATCGTCAGCTAATCTACAGTATG,1.47
18,TCTTGGAGATCAACAGGAGGTTAAGAAAGATCGA,1.62
19,GCGACTGGGGCAAAGCAGGTTACCATAAGGTTGG,0.47
20,TAGCCTAGGTCATGGACCAGTATACCACGCGAAC,2.23

# System: PPARg:RXRa DBDmut IVT, anti-RXR (DBD mutation: RXRa K156A/R161A, NR concentration 270 nM, RXRa partner concentration 90 nM)
# Experiment: as above
# Summary of the method: as §1
row,Sequence,PBM binding z-score
1,CCTTACGGGACACTGACAGGTTATAGCATTTGGA,0.975
2,AGAACGAGGGCAATGAGTTGAGAGCACGGGTGGC,2.9
3,CCTGCTAGGTCAATGGTCGGCTAAAGCAGCTCGC,4.15
4,CCGACTGGGGCTAAGGTTACCATACTCAGTACGA,0.598
5,CTTCCAAGGTCAATGCTAGGTCAGTGAAAGCATT,3.33
6,CATACTGGGCCAAAGGTCATTGATTCCAATGCTC,4.86
7,AGAACGAGGGCACGCTGAGTTGCTAGCAGAGTAG,4.16
8,CCTCGGAGGACCACAGGAGGTCAGAGCTGCCAGA,-0.849
9,AGTCAAAGTTCAGGACGAGGTTACGTAAAGCACG,-0.0298
10,TCTAGTTGGTCACGGACGTCACACACGACGGGTA,2.14
11,TAGCCTAGGTCATTGCGCCAGTATAGTACGCATC,1.65
12,TCTTTTAGATCAAGCAGGTTAAGAAAGCCTGAGT,1.41
13,CATACAGGGTCAGCTAGGCCACAGTAGGGACGGC,1.06
14,GCTAGTTGGTCAGTAAAAGGTCACACGCCGGTCG,1.06
15,ACAGACAAGTGAGTGAAGGTAACTCAGCTGGACG,-0.268
16,CCTACTGGGCCATTCAGAGGTCTTTGATCATATG,4.08
17,CCGACTGGGGTAGAAAGGTTACCATACCATCCGG,0.466
18,CCGACTGGGGCATAAGGTTAGCATAAGCCAGCCC,3.03
19,CGTCAAAGTTCCACTAAGGTAACGTAAAGCACGC,0.458
20,CCGACTGGGGCAGATAGGTTACCATACCATCCGG,1.48

row,Sequence,PBM binding z-score
1,CATACAGGGTCAGCTAGGCGAGAGTAGGGACGGC,1.21
2,GGAACGAGGGCAAGTTGATCGCAGAGTTTGATGG,3.49
3,ACAGACAGGTGATGAAGCTAACTCAGGCTATCAT,-0.036
4,GCATATAGGTAATACAAGGTAAAAGTCCGATTGT,3.98
5,TCTGGGAGGACACGAAAGGTCAGAGCTCGACATC,1.27
6,CCGACTGGGGCAAAGTTACCATAACGCACAGCCA,3.71
7,AGAATGAGGTTAAGATGAGGGAAACAGAATACAT,2.68
8,ATATGTAGATTATCGGGTCATTCAGTTTGCGCAT,2.57
9,TCATATTGGTAAAGGTGAAAGTCGAACGATATGA,1.58
10,TCTCGGAGCACACGAAGGTCAGAGCTTTCCAGAG,0.43
11,CAAACTAGGTCAAGAGATCAAAGTCCGCTTCCCG,8.62
12,ATCGAAAGGTCGAGGGTGAGTATACCCACCCGAA,-0.26
13,CAGCCTAGGTCAGGGCCAGTATTGGAGGAACGTT,1.37
14,ATCGAAAGGTCGAAGGTGAGTGTACCCACCCGAA,-0.0432
15,CGAACTAGGTTAAGGACAGTGAATCTCCGCACGC,6.49
16,TCATATAGGTAATACAGGTGAAAGCCGGCATCTA,3.7
17,CCTGCTAGGTCATCGTCAGCTAATCTACAGTATG,4.49
18,TCTTGGAGATCAACAGGAGGTTAAGAAAGATCGA,0.986
19,GCGACTGGGGCAAAGCAGGTTACCATAAGGTTGG,4.62
20,TAGCCTAGGTCATGGACCAGTATACCACGCGAAC,1.67
